# Vif-A3G inh: qHTS for Inhibitors of Vif-A3G Interactions: qHTS; DNA dC->dU-editing enzyme APOBEC-3G (Homo sapiens), Q9HC16; HeLa A3G-eYFP + Vif (tagged APOBEC3G with the HIV-1 protein that degrades it), YFP fluorescence, overnight; Potency, µM (doses to about 46.1 µM), without a hit: top-dose activity, negative = active, actives largely listed as inhibitors; 0.076% of 410,000 active; AID 602310, 2012; note: potency is the fitted concentration of half-maximal effect; % is set by controls: 0 for no effect and ±100 for the full control effect; nearly all actives have a fitted effect of over 60% in size
#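 HeLa cells stably expressing Vif and C-terminally eYFP-tagged A3G, seeded overnight at 37 deg C, then exposed to compound by pintool overnight at 37 deg C. Rise in yellow fluorescence (Ex 488/Em 500-530, Acumen) marks blocked Vif-driven A3G degradation.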
# Vif-APOBEC3F blk: qHTS for Inhibitors of Vif-A3F Interactions: qHTS; HeLa A3F-eYFP + Vif (tagged APOBEC3F with the HIV-1 protein that degrades it), YFP fluorescence increase; Potency, µM (series often up to 46.1 µM), for inactives: at the highest dose activity, negative = active; 0.2% of 390,000 active; note: potency is the fitted concentration of half-maximal effect; % of control where 0% means no effect; nearly all actives have a fitted effect of over 65% in size
#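 HeLa cells stably expressing A3F-eYFP plus Vif, plated and incubated overnight at 37 deg C, then exposed to compounds overnight at 37 deg C. Blocked degradation read as raised yellow fluorescence (Ex 488/Em 500-530).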
# TSHR antagonist: Antagonists of the Thyroid Stimulating Hormone Receptor: HTS campaign. TSHR-expressing cells, TSH-stimulated cAMP HTRF, 2 h; hits give low values. activity change, negative = inhibition, % at 11.5 µM. 0.2% of 330,000 active. AID 504810, 2011;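 active = activity change below a set negative limit, meaning inhibition stronger than a set level, cut at about -70% in these data; inconclusive = activity change between two set negative limits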; note: % is set by controls: 0 for no effect and ±100 for the full control effect
# Target sequence (P16473 whole entry, looked up): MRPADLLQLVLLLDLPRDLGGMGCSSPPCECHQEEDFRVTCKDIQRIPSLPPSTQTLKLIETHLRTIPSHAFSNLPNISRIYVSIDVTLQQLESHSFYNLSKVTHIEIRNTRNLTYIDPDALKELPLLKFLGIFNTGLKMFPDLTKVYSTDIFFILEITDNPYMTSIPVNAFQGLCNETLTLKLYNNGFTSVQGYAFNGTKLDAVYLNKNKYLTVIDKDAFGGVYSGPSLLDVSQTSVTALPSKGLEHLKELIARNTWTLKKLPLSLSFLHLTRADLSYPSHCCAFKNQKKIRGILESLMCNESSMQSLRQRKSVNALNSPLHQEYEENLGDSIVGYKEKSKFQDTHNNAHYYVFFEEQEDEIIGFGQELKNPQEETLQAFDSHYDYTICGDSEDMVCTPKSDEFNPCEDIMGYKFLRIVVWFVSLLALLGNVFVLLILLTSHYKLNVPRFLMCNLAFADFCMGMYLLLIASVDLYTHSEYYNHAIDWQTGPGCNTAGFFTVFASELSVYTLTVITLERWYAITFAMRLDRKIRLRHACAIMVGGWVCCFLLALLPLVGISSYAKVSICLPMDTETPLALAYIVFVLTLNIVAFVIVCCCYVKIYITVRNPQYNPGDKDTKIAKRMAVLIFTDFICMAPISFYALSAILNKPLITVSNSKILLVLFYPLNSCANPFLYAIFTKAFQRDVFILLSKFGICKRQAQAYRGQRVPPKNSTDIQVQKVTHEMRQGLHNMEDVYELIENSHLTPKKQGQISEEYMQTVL
#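 Cell-based HTRF cAMP assay; TSHR cells + compound, TSH EC80 (4nM final), 2 h, 37 deg C. Lysis with anti-cAMP cryptate and cAMP-d2, 30 min RT, read 665/620 nm.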
# VDR inh: Inhibitors of the vitamin D receptor (VDR): qHTS; Vitamin D3 receptor (Homo sapiens), P11473; VDR-SRC2-3 peptide fluorescence polarization, 2 h; Potency, µM, for inactives: max response, negative = inhibition, usual class: inhibitors; 0.93% of 400,000 active; AID 504847, 2011; note: potency is the fitted concentration of half-maximal effect; % is set by controls: 0 for no effect and ±100 for the full control effect
#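 Measured by FP: displacement of SRC2-3 coactivator peptide from VDR by library compounds, following a two-hour ambient incubation.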
# PLK1 PBD block: qHTS for Inhibitors of PLK1-PDB (polo-like kinase 1 - polo-box domain): Primary Screen; Plk1 PBD binding of FITC phosphopeptide, fluorescence polarization; Potency, µM, inactives show max response, negative = inhibition, most hits filed as inhibitors; 2.8% of 360,000 active; AID 720504, 2013; note: potency is the fitted concentration of half-maximal effect; series mostly up to about 57 µM; % is set by controls: 0 for no effect and ±100 for the full control effect; nearly all actives have a fitted effect of over 65% in size
# Starred values were filed as active, the others as inactive; ? = inconclusive; . = no result given. Only some compounds are listed: those with a hit (about 3.1% of all), similar ones and a draw of the others. Unless noted, calls come from the whole dose curve; as a rule, active = well fitted curve in the direction sought with a large enough effect; inconclusive = small, poorly fitted or top-dose-only effect, or another doubt; inactive = no such curve, though single readings can be large; an effect the other way counts as inactive or inconclusive.
SMILES,Vif-A3G inh,Vif-APOBEC3F blk,TSHR antagonist,VDR inh,PLK1 PBD block
CCOC(=O)C1CCN(C(=O)COC(=O)c2nc3nc(C)cc(C)n3n2)CC1,-1%,-2%,8,-4%,-4%
Cc1nc2sccn2c(=O)c1S(=O)(=O)Nc1ccc(N2CCOCC2)c(Cl)c1,0%,-2%,-2,1%,5%
Nc1nc2c(s1)COc1ccccc1-2,1%,-1%,-3,?,19µM*
COc1ccc(CCNC(=O)c2cc(-c3ccccc3OC)on2)cc1OC,2%,-8%,-17,5%,0%
N=C1/C(=C/c2ccc(OCc3ccccc3)cc2)C(=O)N=C2SC(CC(=O)N3CCOCC3)=NN12,7%,1%,-5,1%,?
CN1CCN(C(=S)NC(=O)c2ccc(Cl)cc2)CC1,-5%,?,-14,-8%,27µM*
Cc1ccc(C(=O)CSc2ncn[nH]2)cc1,-7%,-6%,0,?,27µM*
CCc1ccc2[nH]c(=O)c(CN(Cc3cccs3)Cc3nnnn3Cc3ccccc3)cc2c1,-6%,.,.,-10%,.
COc1cc(OC)c(/C=C/c2nc3ccccc3o2)c(OC)c1,-6%,.,.,.,.
CC(C)CC(=O)Nc1ncc([N+](=O)[O-])s1,-7%,13%,7,-26%,11µM*
COc1ccc(-c2nc3scc(CCNS(=O)(=O)c4c(C)noc4C)n3n2)cc1OC,5%,2%,.,18%,.
CC(C)(C)[C@H](NC(=O)c1ccc(N)c(Cl)c1)C(=O)N1CCC[C@H]1C(=O)N[C@H](C#N)Cc1nn[nH]n1,.,.,-10,.,.
C=CCCN(Cc1ccc(OC)cc1)S(=O)(=O)c1ccccc1Br,2%,.,.,-12%,.
COc1ccccc1N1CCN(C(=O)c2ccc3nc(-c4ccco4)c(-c4ccco4)nc3c2)CC1,0%,3%,-21,2%,-3%
CCNc1ncc2nc(C)c(=O)n(C3CC3)c2n1,.,.,.,-10%,.
COc1ccc(C(=O)c2sc3nc4c(c(C(F)(F)F)c3c2N)CN(C(C)=O)CC4)cc1OC,?,22µM*,.,-2%,.
N#CCCn1cc(CNCc2cccnc2)c(-c2ccccc2)n1,-4%,.,.,-10%,.
NC(=S)NNC(=O)[C@@H]1CCCC[C@@H]1C(=O)O,2%,-9%,8,-16%,21µM*
CCCSc1ncc(Cl)c(C(=O)Nc2ccc(OC)cc2OC)n1,.,.,.,3%,.
Cc1c(C)c2cc(Cl)c(OC(C)C(=O)NCCN3CCOCC3)cc2oc1=O (stereo not drawn),4%,0%,-5,?,24µM*
COc1ccc(/C=C/c2cc(C(F)(F)F)[nH]c(=O)n2)cc1OC,?,?,16,?,-14%
Cc1csc(SC(C)C(=O)Nc2ccc(Cl)cn2)n1 (stereo not drawn),6%,5%,-1,-3%,27µM*
COc1cc(/C=C/C(=O)NC2CCCCC2)cc(OC)c1OC,-5%,1%,-3,?,27µM*
O=C(O)CSc1c2ccccc2cc2ccccc12,?,0%,40,71µM*,27µM*
CCOC(=O)/C(C#N)=C1\CC2CCC1(C)C2(C)C (stereo not drawn),-3%,-20%,-4,79µM*,6µM*
SMILES,Vif-A3G inh,Vif-APOBEC3F blk,TSHR antagonist,VDR inh,PLK1 PBD block
CCCCCC[N+](C)(C)CCSSCC[N+](C)(C)CCCCCC,0%,3%,5,8.9µM*,1.2µM*
C=CCOc1ccc(C(c2c(C(=O)O)[nH]c3ccccc23)c2c(C(=O)O)[nH]c3ccccc23)cc1,2%,4%,-14,-15%,8.4µM*
CC(C)c1ccc(Nc2n[nH]c(=S)s2)cc1,-6%,.,.,.,?
COc1ccc(CNC(=O)c2sc3nc4c(c(C(F)(F)F)c3c2N)CCC4)cc1OC,1%,?,-20,40µM*,?
CC(C)Cn1c(-c2ccc(Br)cc2)c[nH]c1=S,6%,-27%,-23,?,17µM*
CCCCN1C(=O)/C(=c2\sc3nc(=O)c(-c4ccccc4)nn3c2=O)c2ccccc21,-15%,-13%,-10,?,27µM*
CN(C)S(=O)(=O)c1cccc(NC(=O)COC(=O)COc2ccc(Br)cc2)c1,2%,-3%,-1,-19%,27µM*
C=CCSc1nc(C)c(CC(=C)C)c(=O)[nH]1,2%,7%,-9,3%,6%
O=C(NCc1ccccc1)N1CCN(c2ccc(F)cc2)CC1,0%,-5%,5,-25%,3µM*
CCCCn1c(SCc2ccc(Cl)cc2)nc2c1c(=O)[nH]c(=O)n2C,3%,2%,8,89µM*,21µM*
COc1cccc(/C(O)=C/c2nc3ccc(C(=O)NCCc4ccc(Cl)cc4)cc3[nH]c2=O)c1,?,5µM*,2,2%,?
CCC(O)(CC)C(=O)N/N=C/c1cc(Br)cc(Br)c1O,0%,-1%,3,4%,-2%
Cc1ccc(S(=O)(=O)NCCOc2nc(N(C)C)nc(N(C)C)n2)cc1,2%,-6%,3,?,24µM*
COc1ccc(OC)c(/C=C2\SC(=S)N(NS(=O)(=O)c3ccc(C)cc3)C2=O)c1,-1%,7%,-17,?,27µM*
CNC(=O)CSc1ncnc2c1cnn2-c1ccccc1,2%,-1%,-12,-13%,-1%
CC(C)CN(C(=O)COC(=O)C1c2ccccc2Oc2ccccc21)C1CCS(=O)(=O)C1 (stereo not drawn),-7%,-13%,16,2%,-3%
Fc1ccccc1/C=N/N1CCN(Cc2ccccc2Cl)CC1,3%,-12%,3,-8%,-6%
COCC(=O)Nc1cc(Cl)ccc1C,-2%,-12%,3,-11%,-5%
CC(=O)N1CC23C=CC(CC2CC12CCCCCC2)O3 (stereo not drawn),0%,1%,18,?,8.4µM*
COc1ccc(NC(=O)N2CC3(CCN(C(=O)c4cnccn4)CC3)C2)cc1,.,.,.,-1%,.
CC(C)=CCC[C@](C)(O)C1CC[C@]2(C)[C@@H]1CC[C@@H]1[C@@]3(C)CCC(=O)C(C)(C)[C@@H]3CC[C@]12C (stereo partly drawn),.,.,.,3%,.
CCOc1ccc(NC(=O)CC2C(=O)N(CC)C(=S)N2CCN2CCOCC2)cc1 (stereo not drawn),1%,2%,30,-24%,27µM*
CC(=O)c1cc(NC(=O)c2cccc(C(F)(F)F)c2)c(=O)oc1C,-12%,-18%,-8,?,24µM*
O=C1c2ccccc2C(=O)C12OC2c1cccc2ccccc12 (stereo not drawn),-3%,2%,0,13µM*,?
Cc1nc(SCc2ccc(O)c([N+](=O)[O-])c2)n[nH]1,-3%,2%,-2,-13%,-15%
Cc1ccc(Cl)cc1NC(=O)Cn1cc2c(n1)CCCCC2,-7%,-4%,.,21%,.
N#CCC(=O)Nc1ccc(C(=O)OCC(=O)c2ccc3c(c2)OCCO3)cc1,-6%,?,9,-24%,12µM*
COc1ccc(S(=O)(=O)Nc2nnc(Cc3ccc(OC)c(OC)c3)s2)cc1,-6%,-2%,-10,-4%,27µM*

# Screens: PubChem BioAssay, National Center for Advancing Translational Sciences (NCATS)
